The supplement of paper PMC7411054
Structures can show the parent of a compound that is named as a salt.

Each compound was assayed on WPMY1-GM130-SQSTM1 (assay: phenotypically active (imaging signature differs from DMSO and reproducible) at any of 0.3-9 uM (binary (1 = active, 0 = inactive)); higher = active). Settings: treatment time: 24 h.
How it was run: (§1)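 Live-cell features were measured per well and normalised to solvent control wells after fifteen gene-edited A549, HepG2 and WPMY1 reporter lines had been treated for 24 h at 0.3, 1, 3 or 9 µM in four wells each. A condition was deviating when ≥3 of 4 wells sat beyond the 95th percentile of control Euclidean distances. It was reproducible when the median replicate Pearson correlation exceeded the 95th percentile of non-replicates. Phenotypic activity demanded both.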

Phenotypically active, active:
OC[C@H]1O[C@@H](n2cnc3c(NCc4ccco4)ncnc32)[C@H](O)[C@@H]1O [Kinetin riboside] 1, N#Cc1c(C2CCNCC2)cc(-c2c(O)cccc2OCC2CC2)nc1N 1, C=CC(=O)Nc1cccc(Nc2nc(Nc3ccc(OCCOC)cc3)ncc2F)c1 1, COc1cc(N2CCC(N3CCN(C)CC3)CC2)ccc1Nc1ncnc(Nc2ccccc2S(=O)(=O)C(C)C)n1 1, Fc1ccccc1CNCc1ccc(-c2ccnc3[nH]ccc23)cc1 [OXA 06 dihydrochloride] 1, C[C@H]1COCCN1c1cc(C2(S(=O)(=O)C3CC3)CC2)nc(-c2ccc(NC(=S)NCCO)cc2)n1 1

The compounds below were run on WPMY1-TP53BP1-CLTA in the same assay as above. Settings: treatment time: 24 h.
How it was run: as §1

Phenotypically active, active:
Nc1nc(Cl)nc2c1ncn2[C@@H]1O[C@H](CO)[C@@H](O)[C@@H]1F [clofarabine] 1, Cc1nc(Nc2ncc(C(=O)Nc3c(C)cccc3Cl)s2)cc(N2CCN(CCO)CC2)n1 [dasatinib] 1, O=C(NCc1cccc(O)c1)Nc1nc(-c2ccncc2)cs1 [RKI 1447 dihydrochloride] 1, CC(C)n1nc(-c2cc3cc(O)ccc3[nH]2)c2c(N)ncnc21 1, COc1ccc(-c2ccc3ncc4c(c3c2)n(-c2ccc(N3CCNCC3)c(C(F)(F)F)c2)c(=O)n4C)cn1 1, CC(C)(C)c1cnc(CSc2cnc(NC(=O)C3CCNCC3)s2)o1 1, O=C(O)c1ccc(Nc2ncc3c(n2)-c2ccc(Cl)cc2C(c2c(F)cccc2F)=NC3)cc1 1, COc1ccc(S(=O)(=O)N(C(C)=O)c2ccccc2/C=C/c2cc[n+]([O-])cc2)cc1 1, CC(C)(C)Nc1nc(Nc2ccc(C(N)=O)cc2)cc(N)c1C#N 1, Nc1cccc(-c2cc3c(Oc4cccc(O)c4)ncnc3[nH]2)c1 1, c1ccc2c(c1)Cc1c(Nc3ccc4c(c3)OCCO4)n[nH]c1-2 1, Cc1c(NC(=O)OC[C@@H]2COCCN2)cn2ncnc(Nc3ccc4c(cnn4Cc4cccc(F)c4)c3)c12 1, CCC(=O)N1CCN(c2ccc(-n3c(=O)ccc4cnc5ccc(-c6cnc7ccccc7c6)cc5c43)cc2C(F)(F)F)CC1 [Torin 1] 1, COc1c(Nc2cc(C)[nH]n2)nc(Sc2ccc(S(=O)(=O)Cc3cccc([N+](=O)[O-])c3F)cc2F)nc1N1CCOCC1 [Centrinone] 1, COc1cc2c(NC3CCN(C(C)C)CC3)nc(N3CCC(F)(F)CC3)nc2cc1OCCCN1CCCC1 1, CC(=O)c1c(C)c2cnc(Nc3ccc(N4CCNCC4)cn3)nc2n(C2CCCC2)c1=O 1, CN1c2ccccc2C(=O)N2CCc3c([nH]c4ccccc34)[C@H]21 [Evodiamine] 1, CO[C@H]1C=CC=C(C)C(=O)NC2=CC(=O)C(NCCN(C)C)=C(C[C@@H](C)C[C@H](OC)[C@H](O)[C@@H](C)C=C(C)[C@@H]1OC(N)=O)C2=O [17-DMAG hydrochloride] 1, Cc1noc(C)c1-c1cc(O)cc(C(O)c2ccccc2)c1 (stereo not given) 1, O=C(Nc1ccc(-c2ccnc(Nc3ccc(N4CCOCC4)cc3)n2)cc1)[C@@H]1CCCN1 1, NC1(C(=O)N[C@@H](CCO)c2ccc(Cl)cc2)CCN(c2ncnc3[nH]ccc23)CC1 1, NC(=O)Nc1cc(-c2cccc(F)c2)sc1C(=O)N[C@H]1CCCNC1 [AZD 7762 hydrochloride] 1, COc1cc2nc(-c3cc(F)ccc3O)nc(N[C@@H]3CNC[C@H]3C(C)(C)O)c2cc1OC 1, Cc1c[nH]c2nccc(Oc3c(F)cc(Nc4cc(Cl)nc(N)n4)cc3F)c12 1, C[C@H]1[C@H]2CC[C@H]3[C@@H]4CC=C5C[C@@H](N(C)C)CC[C@]5(C)[C@H]4CC[C@]23CN1C [Conessine] 1, CON(C)C(=O)N1N=C(c2cc(F)ccc2F)S[C@@]1(CCCN)c1ccccc1 [ARRY 520 trifluoroacetate] 1, CC[C@H](CO)Nc1nc(NCc2ccc(-c3ccccn3)cc2)c2ncn(C(C)C)c2n1 1, Oc1cccc(-c2nc(N3CCOCC3)c3oc4ncccc4c3n2)c1 [PI 103 hydrochloride] 1, COc1cc(/C=C/c2ccc(OC)cc2OC)cc(OC)c1 1, COc1cc2c(cc1-c1c(C)noc1C)ncc1[nH]c(=O)n([C@H](C)c3ccccn3)c12 [I-BET 151 dihydrochloride] 1, COc1cccc(-c2cc(F)ccc2[C@H]2Cc3nc(N)nc(C)c3C(=O)N2)n1 1, COc1cc(C(=O)NC2CCN(C)CC2)c(F)cc1Nc1ncc2c(n1)N(C1CCCC1)CC(F)(F)C(=O)N2C [TAK 960 hydrochloride] 1, CC[C@]1(O)C[C@@H]2CN(CCc3c([nH]c4ccccc34)[C@@](C(=O)OC)(c3cc4c(cc3OC)N(C=O)[C@H]3[C@@](O)(C(=O)OC)[C@H](OC(C)=O)[C@]5(CC)C=CCN6CC[C@]43[C@@H]65)C2)C1 [vincristine] 1, OC[C@H]1O[C@@H](n2cnc3c(NCc4ccco4)ncnc32)[C@H](O)[C@@H]1O [Kinetin riboside] 1, N#Cc1c(C2CCNCC2)cc(-c2c(O)cccc2OCC2CC2)nc1N 1, C=CC(=O)Nc1cccc(Nc2nc(Nc3ccc(OCCOC)cc3)ncc2F)c1 1, COc1cc(N2CCC(N3CCN(C)CC3)CC2)ccc1Nc1ncnc(Nc2ccccc2S(=O)(=O)C(C)C)n1 1, Fc1ccccc1CNCc1ccc(-c2ccnc3[nH]ccc23)cc1 [OXA 06 dihydrochloride] 1, C[C@H]1COCCN1c1cc(C2(S(=O)(=O)C3CC3)CC2)nc(-c2ccc(NC(=S)NCCO)cc2)n1 1
